Source: PubChem BioAssay (NCI)
Compounds without any hit were thinned out: in the full panel of roughly 83,000, 20% have a hit.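 Percent growth is the endpoint: 0 to 100 indicates growth inhibition (40 means 60% inhibition), 0 means no net growth, and negative values indicate cell death.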 A number with no mark means an inactive call. The source made the active and inactive calls. The calls were made as follows: active = growth percent below 10; inactive = the rest.

Columns and labels:
Test in all cases: NCI-60 one-dose screen, 48 h (100 = growth as untreated, 0 = no growth, -100 = all killed)
Details in all cases: 10 µM unless noted
SR leukemia = test system: SR leukemia
RPMI-8226 leukemia = test system: RPMI-8226 leukemia
OVCAR-8 ovarian = test system: OVCAR-8 ovarian
OVCAR-5 ovarian = test system: OVCAR-5 ovarian
OVCAR-4 ovarian = test system: OVCAR-4 ovarian
SK-OV-3 ovarian = test system: SK-OV-3 ovarian
IGROV1 ovarian = test system: IGROV1 ovarian
OVCAR-3 ovarian = test system: OVCAR-3 ovarian
HS 578T breast = test system: HS 578T breast
NCI/ADR-RES ovarian = test system: NCI/ADR-RES ovarian
BT-549 breast = test system: BT-549 breast
SW-620 colon = test system: SW-620 colon
MCF7 breast = test system: MCF7 breast
HCT-116 colon = test system: HCT-116 colon
HCC-2998 colon = test system: HCC-2998 colon
KM12 colon = test system: KM12 colon
T-47D breast = test system: T-47D breast
MDA-MB-435 melanoma = test system: MDA-MB-435 melanoma

Row | Structure (SMILES) | growth (SR leukemia) | growth (RPMI-8226 leukemia) | growth (OVCAR-8 ovarian) | growth (OVCAR-5 ovarian) | growth (OVCAR-4 ovarian) | growth (SK-OV-3 ovarian) | growth (IGROV1 ovarian) | growth (OVCAR-3 ovarian) | growth (HS 578T breast) | growth (NCI/ADR-RES ovarian) | growth (BT-549 breast) | growth (SW-620 colon) | growth (MCF7 breast) | growth (HCT-116 colon) | growth (HCC-2998 colon) | growth (KM12 colon) | growth (T-47D breast) | growth (MDA-MB-435 melanoma)
1 | Cn1c(COC(=O)NCCc2ccccn2)nc2c(N3CCOCC3)nc(Cl)nc21 | 3.5% (active) | -22.7% (active) | 4.96% (active) | -65% (active) | -59.3% (active) | 90.3% | -92.3% (active) | -88% (active) | -25% (active) | 18.9% | 2.36% (active) | -86.2% (active) | -43.5% (active) | -69.8% (active) | 37.5% | 44.3% | – | –
2 | COc1ccc(-c2nc3sccn3c2/C=C/C(=O)c2cc(OC)c(OC)c(OC)c2)cc1 | 55.4% | -39.1% (active) | 49.9% | 103% | 54.7% | 68.5% | – | 53.7% | 71.1% | 47.5% | 46.9% | 72.5% | 17.2% | 42% | 71.2% | 35.8% | 30.5% | 29.8%
3 | CC[N+](CC)(CCCC(C)[N+]1(Cc2ccccc2)C(C)=CC=C1C)Cc1ccccc1 (stereo not drawn) | 90.1% | 33.6% | 101% | 88.1% | 62.1% | 101% | 62.4% | 64% | – | 97.7% | 82.9% | 89% | 81% | 47.6% | 80.8% | 81.7% | 77.7% | 82.8%
4 | CCc1c(Nc2ccc(C)cc2)[nH]c(N)nc1=S | 94.4% | 115% | 101% | 98.9% | 107% | 111% | 104% | 119% | 94.8% | 105% | 100% | 107% | 91.3% | 98.3% | – | 104% | – | 104%
5 | COc1cc(CNC(=O)CCCCC[P+](c2ccccc2)(c2ccccc2)c2ccccc2)c(OC)c2c1OCO2 | 22.9% | 1.67% (active) | 75.3% | 99.5% | 23.7% | 127% | 41.8% | 44.5% | 78% | 105% | 37.8% | 70.7% | 67.4% | – | 57.6% | 45.6% | – | 39%
6 | Clc1ccc(C2CC(c3cccc(Nc4ccncc4)c3)=NN2c2ccc(Cl)cc2)cc1 (stereo not drawn) | 2.85% (active) | 0.298% (active) | -38.9% (active) | 65.4% | -14.5% (active) | 83.7% | 7.44% (active) | 31% | 54% | 11.2% | -80.2% (active) | -67.6% (active) | -41.1% (active) | -73.2% (active) | -74% (active) | -77.3% (active) | – | -79% (active)
7 | Clc1cc(Cl)cc(N2N=C(c3cccc(Nc4ccncc4)c3)CC2c2ccc3c(c2)OCO3)c1 (stereo not drawn) | 2.87% (active) | 11.3% | -21% (active) | 86.7% | 14.9% | 74.1% | 2.89% (active) | 52.3% | 50.6% | 66.9% | – | -84.1% (active) | -19.3% (active) | 65.3% | -40.8% (active) | -51.6% (active) | – | -85.4% (active)
8 | CCC(C)N(CCNc1cc(OC)cc2cccnc12)CCC(C)C (stereo not drawn) | 51.8% | 94.1% | 86.6% | 102% | 26% | 68.3% | 66.4% | 64% | 82.9% | 85.5% | 90.8% | 58.4% | 25.7% | 64.9% | 79.1% | 77.6% | – | –
9 | Cc1c([N+](=O)[O-])cc(C(C)(C)C)cc1[N+](=O)[O-] | 106% | 112% | 98.6% | 91.1% | 115% | 92.3% | 112% | 101% | 99.5% | 103% | 102% | 98.9% | 92.8% | 87.3% | 95.2% | 102% | – | 107%
10 | CC(=O)O[C@H]1CC[C@@]2(C)[C@@H](CC[C@@H]3[C@@H]2CC[C@@]2(C)[C@H]3CC[C@]2(O)C(C)=O)C1 | 91.8% | 88.1% | 109% | 97.7% | 102% | 103% | 99.7% | 108% | 97.2% | 96% | 92.5% | 104% | 105% | 99.1% | 96.5% | 107% | – | 104%
11 | O=C(CN1CCOCC1)Nc1ccc2ncnc(Nc3ccc(Oc4cccc(C(F)(F)F)c4)c(Cl)c3)c2c1 | 61.5% | 51.5% | 49.8% | 64.3% | 55% | 16% | 9.01% (active) | 33.8% | 70.8% | 42.3% | 70.1% | 82.2% | 34.2% | 45.1% | 87.1% | 74.2% | – | 65.5%
12 | COc1cc2nc(Cc3ccc(C)cc3)[nH]c(=O)c2cc1OC | 100% | 88.2% | 104% | 102% | 108% | 113% | 109% | 109% | 100% | 102% | 229% | 101% | 104% | 117% | 106% | 109% | – | 119%
13 | CCCCCCCCCCCCCCCCCCOc1ccccc1N | 75.4% | 12.1% | 70.9% | 101% | 55% | 74.7% | 75.1% | 44.9% | 84.2% | 86.9% | -5.26% (active) | 98.7% | 75.4% | 44% | 88.8% | 39.8% | – | 78.7%
14 | CCCCCCCCN1C(=O)/C(=c2\sc3n(c2=O)C2C(NN=3)N(CC)C(=O)N2CC)c2ccccc21 (stereo not drawn) | 77.5% | 105% | 85.7% | 81.6% | 94.2% | 90.6% | 86.5% | 98.6% | 40.4% | 82.2% | 86.9% | 86.8% | 85.2% | 63.2% | 103% | 89.9% | – | 57.3%
15 | COc1ccc(Cl)cc1NC(=O)c1c(NC(=O)C(F)(F)C(F)(F)F)sc2c1CCCCC2 | 4.32% (active) | -31.9% (active) | 10.5% | 21.6% | 7.67% (active) | -19.6% (active) | 20.3% | 6.24% (active) | -3.45% (active) | 3.81% (active) | -4.71% (active) | 12.8% | 4.9% (active) | – | 15.9% | 3.84% (active) | – | 8.76% (active)
16 | CCN(CC)CCCC(Nc1c2ccc(Cl)cc2nc2ccc(OC)cc12)c1ccc(Cl)cc1 (stereo not drawn) | -32.9% (active) | -18.6% (active) | -37.7% (active) | 33.7% | 20.3% | 64.9% | -15.3% (active) | -17.6% (active) | -47.7% (active) | -13.3% (active) | 43.4% | -75.8% (active) | -73.8% (active) | -88.8% (active) | – | -56.9% (active) | – | -88.2% (active)
17 | CCCCCCOc1ccc(C(=N)N(CCCC)CCCC)c2ccccc12 | -46.9% (active) | -41.2% (active) | -74.6% (active) | -93.8% (active) | -96.4% (active) | -96.4% (active) | – | -94.2% (active) | -13.9% (active) | -95.3% (active) | -94.6% (active) | -61.3% (active) | -74.8% (active) | -99.2% (active) | -98% (active) | -90.3% (active) | – | -89.5% (active)
18 | COc1ccc2c(c1)OC13Oc4cc(OC)ccc4C=C1CCCC3=C2 | 4.94% (active) | -20.6% (active) | 47.7% | 47.2% | 55.2% | 60.1% | 41.4% | 5.62% (active) | 45% | 21.6% | 35% | 16.6% | 8.63% (active) | 20% | 57.9% | -5.69% (active) | – | -10.4% (active)
